Hits are enriched below; roughly 0.81% of the tested compounds scored in any of these assays.
LANA DNA inh – inhibitors of KSHV LANA C-terminal domain DNA binding; inhibition, % at 9 µM; 0.078% of 340,000 active; MBP-C-LANA/FAM-LBS DNA binding, fluorescence polarization; AID 504423;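 active means highest replicate inhibition at or above 60% at 9 µM, even if other replicates fall short; inactive means all replicates below 60% inhibition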;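 further: 0% = neutral control wells and 100% = 4 µM acridine orange control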
RTF Ca sens inh – cardiac RTF calcium desensitization | IANBD-labeled cardiac RTF, Ca2+ fluorescence | inhibition, % at 7.15 µM | 0.12% of 340,000 active;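 active means inhibition above the mean inhibition of all tested compounds plus 3 SD, cut at about 17% in these data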;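 further: assay run at fixed EC70 calcium of 1.6 mM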
IDE inh – inhibitors of human insulin-degrading enzyme in cells | P14735 | HEK cells, FAbetaB cleavage, fluorescence polarization | inhibition, % at 5.59 µM | 0.41% of 320,000 active;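 active means percent inhibition above the average of all tested compounds plus 3 SD, set per screening campaign, cut at about 16% in these data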;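 further: IDE supplied by intact live HEK cells; FP after avidin binding of uncleaved biotin substrate so inhibition keeps polarization high; 0% = DMSO wells and 100% = 60 µM reference IDE inhibitor Ii1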
Target sequence (P14735 whole entry, looked up): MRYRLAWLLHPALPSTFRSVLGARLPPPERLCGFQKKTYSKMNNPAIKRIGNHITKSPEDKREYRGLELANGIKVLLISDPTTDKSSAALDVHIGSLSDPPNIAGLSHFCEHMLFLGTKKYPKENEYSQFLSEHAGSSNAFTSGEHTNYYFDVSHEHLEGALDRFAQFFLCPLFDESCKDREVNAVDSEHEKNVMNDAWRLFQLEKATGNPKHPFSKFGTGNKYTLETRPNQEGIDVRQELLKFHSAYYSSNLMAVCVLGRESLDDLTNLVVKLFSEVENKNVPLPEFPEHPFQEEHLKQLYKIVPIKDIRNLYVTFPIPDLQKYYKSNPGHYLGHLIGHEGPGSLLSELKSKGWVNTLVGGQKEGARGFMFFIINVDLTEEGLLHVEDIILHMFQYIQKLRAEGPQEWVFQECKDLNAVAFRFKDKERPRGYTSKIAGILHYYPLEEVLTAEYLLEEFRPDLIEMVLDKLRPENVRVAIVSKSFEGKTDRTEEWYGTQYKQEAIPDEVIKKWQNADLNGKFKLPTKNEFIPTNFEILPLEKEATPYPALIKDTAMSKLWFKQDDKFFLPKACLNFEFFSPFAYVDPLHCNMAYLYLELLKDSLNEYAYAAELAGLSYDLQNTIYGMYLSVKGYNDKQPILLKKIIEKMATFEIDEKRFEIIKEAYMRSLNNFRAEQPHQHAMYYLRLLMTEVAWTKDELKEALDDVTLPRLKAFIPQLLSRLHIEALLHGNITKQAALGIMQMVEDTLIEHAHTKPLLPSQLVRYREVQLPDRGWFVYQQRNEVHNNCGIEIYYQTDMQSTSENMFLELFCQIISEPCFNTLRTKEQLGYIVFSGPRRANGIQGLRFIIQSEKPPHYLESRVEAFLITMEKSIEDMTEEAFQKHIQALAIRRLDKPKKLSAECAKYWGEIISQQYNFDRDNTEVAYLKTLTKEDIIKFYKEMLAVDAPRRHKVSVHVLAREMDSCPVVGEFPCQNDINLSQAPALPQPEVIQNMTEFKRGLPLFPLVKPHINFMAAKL
RTF Ca sens act – increases calcium sensitivity of human cardiac regulated thin filaments | 0.24% of 340,000 active | IANBD-labeled TnC RTF fluorescence at EC20 calcium; 0% EC20 calcium, 100% full calcium | activation, % at 7.2 µM | P19429+P45379;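 active means activation above the mean over all tested compounds plus 3 SD, cut at about 30% in these data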;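 further: rise in fluorescence read as greater calcium sensitivity of cardiac thin filaments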
IDE act – boosts human insulin-degrading enzyme activity in HEK cells; activation, % at 5.96 µM; FAbeta-B cleavage, fluorescence polarization; 0% vehicle, 100% cell-free pure enzyme wells; P14735; 0.073% of 340,000 active;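 active means activation above the mean of all tested compounds plus 3 SD, set per screening campaign, cut at about 17% in these data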
Keap1-Nrf2 PPI – disrupts human Keap1 binding to Nrf2 peptide; Q14145; Keap1 Kelch-Nrf2 peptide fluorescence polarization, 1536-well; inhibition, % at 9.4 µM; 0.15% of 340,000 active; in the data active means inhibition above about 12%;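 further: human Keap1 Kelch domain with fluorescein labeled Nrf2 9mer peptide probe; 0% = neutral control wells and 100% = peptide positive control; higher means more block of Keap1 binding to Nrf2 peptide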
IDE inh confirm – cellular human IDE inhibition, confirmation. shares compounds with IDE inh. inhibition, % at 5.59 µM. HEK cells, FAbetaB cleavage, fluorescence polarization. AID 435028. 51% of 1,200 active;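 active means mean inhibition across triplicate wells above the cutoff set by the earlier primary insulin-degrading enzyme screen, cut at about 16% in these data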;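 further: 0% = DMSO wells and 100% = 60 µM reference IDE inhibitor Ii1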
HEK293 tox – counter-screen for IDE inhibitors: cytotoxicity in HEK cells; inhibition, % at 5.59 µM; AID 449730; 28% of 1,200 active; shares compounds with IDE inh; HEK293 cytotoxicity, ATP luminescence; in the data active means inhibition above about 22%;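 further: 0% = vehicle wells and 100% = reference cytotoxic drug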
Active calls of the source: *; ? = inconclusive; . = not tested or not shown.

SMILES	LANA DNA inh	RTF Ca sens inh	IDE inh	RTF Ca sens act	IDE act	Keap1-Nrf2 PPI	IDE inh confirm	HEK293 tox
CCOc1ccc(-c2c(C(=O)N/N=C/c3ccc(OC)cc3)nnn2-c2nonc2N)cc1	2	0	20*	-10	4	-5	4	7
CC(=O)N/C(=C\c1ccc(Cl)cc1)C(=O)O	.	.	-2	.	.	.	.	.
O=S(=O)(c1ccc(N=C2NN=C(c3cc(F)ccc3F)CS2)cc1)N1CCOCC1	-1	.	.	.	.	-3	.	.
COc1cc(/C=C/C(=O)Nc2cc(C(F)(F)F)ccc2Cl)cc(OC)c1OC	0	-14	17*	-12	-5	3	4	16
CSc1sc(-c2ccnc(=S)[nH]2)c(-c2ccccc2)c1C#N	.	.	-3	.	.	.	.	.
Cc1cc(N2CCOCC2)nc(-c2ccc([N+](=O)[O-])cc2)n1	0	6	9	-3	1	2	.	.
CCCN1C=CC(=CC=C(C#N)C#N)C=C1	-28	-48	39*	42*	-32	-102	47*	6
Cn1c(SCC(=O)NCCc2ccc(S(N)(=O)=O)cc2)nc2ccccc2c1=O	0	-2	41*	-6	-56	-2	9	8
Cc1ccc(-c2nc3ccccc3[nH]2)cc1NC(=O)c1ccc2c(c1)OCO2	2	-4	-1	-2	-2	-1	.	.
Cc1ccc(NC(=O)CCn2c(=O)[nH]c3ccsc3c2=O)cc1C	-1	-3	7	-1	3	1	.	.
O=C(CCC(=O)c1ccc(-c2ccccc2)cc1)Nc1cccnc1	-6	1	17*	4	-9	-2	2	15
Cc1sc2ncnc(N3CCN(C(=O)c4ccco4)CC3)c2c1C	-1	-1	16	-2	-12	-1	.	.
N#C/C(=C\c1ccc(N2CCOCC2)o1)C(=O)NC1CCCCC1	-33	-62	46*	45*	-37	-112	48*	17
COc1ccc(O)c(C(=O)c2coc(=N)c(C(=O)Nc3ccc(SC(F)F)cc3)c2)c1	-1	-3	20*	6	-22	-5	38*	24*
Cc1cc(S(=O)(=O)N2CCC3(CC2)OCCN3S(=O)(=O)c2cccs2)ccc1F	1	3	-1	12	3	-4	.	.
O=C(Nc1cc(F)ccc1F)N1CCN(c2ccnc3cc(Cl)ccc23)CC1	-1	3	22*	4	-39	-7	9	-3
COCCNC(=O)/C(C#N)=C\c1ccc(CNS(=O)(=O)c2ccccc2)o1	-1	3	-2	-3	5	1	.	.
Cc1ccc(-c2nc3ccccc3[nH]2)cc1NC(=S)NC(=O)c1ccccc1Br	-1	-13	18*	-1	-16	-5	14	31*
COc1cc(NC(=O)CSc2nc3ccccc3cc2C)c(C(=O)O)cc1OC	1	1	-2	4	2	-4	.	.
O=C(O)c1cc(N2CCCC2)ccn1	0	-9	.	2	-6	0	.	.
COc1ccccc1-c1ccc(/C=C2\C=CC(=O)O2)o1	-2	.	29*	.	.	-61	39*	12
O=c1c2ccccc2sn1-c1ccccc1	-2	-9	64*	-6	-20	-88	32*	98*
O=C1Nc2ccccc2/C1=C/c1cnc(-c2ccccc2)[nH]1	4	-63	32*	36*	-32	1	30*	9
Nc1ccc(SCC(=O)Nc2cccc([N+](=O)[O-])c2)cc1	0	8	1	-3	4	-3	.	.
O=C(Nc1ccc(N2CCOCC2)c(Cl)c1)c1ccc(Cl)cc1	-1	-8	18*	-3	-5	0	4	21
SMILES	LANA DNA inh	RTF Ca sens inh	IDE inh	RTF Ca sens act	IDE act	Keap1-Nrf2 PPI	IDE inh confirm	HEK293 tox
CCN=C1S/C(=C\c2ccc(N3CCOCC3)cc2C)C(=O)N1CC	0	8	-1	2	5	0	.	.
O=[N+]([O-])c1ccc(S(=O)Cc2ccccc2)c([N+](=O)[O-])c1 (stereo not drawn)	-7	1	.	-4	-3	-8	.	.
CC(C)CC1NC(=O)N(CC(=O)Nc2ccc(OC(F)F)cc2)C1=O (stereo not drawn)	-1	3	.	8	3	-2	.	.
O=C(N/N=C\c1ccc(Cl)s1)c1ccc(Cn2cccn2)o1	1	-8	15	-8	2	-1	.	.
N#CCc1nc2ccc(S(=O)(=O)N3CCOCC3)cc2s1	0	-10	46*	-1	-8	-2	9	10
COc1ccc(N=Cc2sc(O)c3ccccc23)cc1	-2	-145	61*	79*	-66	-32	90*	10
Cc1nc(-c2ccc(S(=O)(=O)N3CCN(C4c5ccccc5-c5ccccc54)CC3)s2)cs1	1	2	-1	12	6	-2	.	.
CCN(CC)c1ccc(/C=N/NC(=O)c2cccc(S(=O)(=O)Nc3ccccc3OC)c2)c(O)c1	11	-14	33*	8	-21	?	35*	100*
Cc1ccnc(NC(=O)c2cc(F)c(F)cc2Cl)n1	0	7	2	-6	2	1	.	.
CCOC(=O)N1CCN(C(=O)c2cccn3c(=O)c4cc(Cl)ccc4nc23)CC1	-1	-1	16*	-3	-7	-3	8	4
CCOC(=O)c1c(-c2ccc(C)cc2)csc1NC(=O)c1cc2ccccc2oc1=O	-2	-6	2	2	-2	-9	.	.
Cc1cc(-c2ccccc2C(=O)O)on1	-1	-5	0	14	-1	-7	.	.
Cc1cc(C2C(C#N)=C(N)Oc3n[nH]c(C)c32)c(C)s1 (stereo not drawn)	0	7	5	-1	6	-2	.	.
CCOC(=O)c1cnc2cc(-c3ccc(Br)cc3)nn2c1C	-1	-3	5	-1	0	-1	.	.
CCCc1cc(N2CCCC(C(=O)Nc3cc(Cl)ccc3OC)C2)n2ncnc2n1 (stereo not drawn)	0	-12	7	14	-2	1	.	.
O=C(CCn1cccn1)Nc1ccc2c(c1)OCO2	1	-12	-3	-1	1	-3	.	.
O=C(N/N=C\c1c(O)ccc2ccccc12)c1ccc(Cn2cccn2)o1	3	-6	42*	2	-52	-3	63*	68*
CC(C)NC(=O)CSc1nnc(-c2ccncc2)n1-c1ccccc1	0	-8	-3	-9	4	-1	.	.

From PubChem BioAssay
